According to PubChem BioAssay AID743279 (National Center for Advancing Translational Sciences (NCATS), 2014):
Among all 360,000 compounds or so, about 17,000 (4.7%) were called active. About 5% were inconclusive and are not listed. Rule as the data show it: active = activity change below about -50%; inconclusive = mostly about -30% to -49%; inactive = weaker than that. This excerpt belongs to a sample that is enriched for actives.

Test: qHTS for Inhibitors of Inflammasome Signaling: IL-1-beta AlphaLISA Primary Screen
Details: THP-1 LPS/ATP IL-1B secretion, 16 h; at 57.5 µM, hits give low values
Summary of the method: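 Secreted IL-1B measured by AlphaLISA bead assay after 16 h compound exposure of THP-1 cells; compounds (final up to 57.5 uM) added 1 h before LPS (250 ng/mL) and ATP (1.25 mM) stimulation; lower signal means less secretion.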
% is scaled to controls: 0 for no effect and ±100 for the full control effect.

Activity change, inactive:
O=C(Nc1cccc([N+](=O)[O-])c1)c1ccc2c(c1)OCO2 -4.35%
COc1ccc(-c2csc3ncnc(N4CCN(S(=O)(=O)c5cccc(F)c5)CC4)c23)cc1 -1.57%
COc1ccccc1-c1nnc(-c2ccc(F)cc2)o1 6.31%
CCN(CC)CCNC(=O)Cn1cnc2sc(C)c(S(=O)(=O)N3CCOCC3)c2c1=O 14.7%
COC(=O)C1C(=O)NCC1c1ccc(OC)cc1 (centres undefined) 5.62%
COc1ccc(C(CNC(=O)c2ccc(OCc3cscn3)cc2)N2CCCC2)cc1 (centres undefined) -24.7%
COc1cccc2c1OCC(CN1CCN(C3CCCCC3)C(CCO)C1)=C2 (centres undefined) 18.2%
CCN(CC)CCNC(=O)c1ccc(NS(=O)(=O)c2ccc3c(c2)OCCO3)cc1 -6.92%
CCOC(=O)/C(=N\Nc1ccccc1[N+](=O)[O-])c1csc(Nc2ccccc2)n1 1.73%
Cc1[nH]c(C)c(S(=O)(=O)N2CCC(C)CC2)c1C(=O)N1CCCC1 -16.2%
CC1(C(=O)NS(=O)(=O)c2ccc(C#N)cc2)CCN1C(=O)CC1CCCC1 (centres undefined) 4.38%
O=C(Nc1ccc(C(=O)O)cc1)/C(=C\c1ccccc1)NC(=O)c1ccc(Br)cc1 -0.689%
C=CCn1c(=O)n(C)c2c(=O)n(C)c(=O)n(C)c21 -2.57%
COc1ccccc1Cc1c(-c2ccc(Cl)cc2)nc2c3ccccc3ccn12 4.19%
Cc1ccc2cccc([N+](=O)[O-])c2n1 15%
CCCCNC1(C#N)CCN(Cc2ccccc2)CC1 9.53%
CCOc1ccc(CCN2C(=O)C(=O)N([C@@H](CC(C)C)CN3CCC[C@H]3CN3C(=O)C(=O)NC[C@@H]3Cc3ccccc3)C[C@@H]2CC(C)C)cc1 -1.26%
CC(C)C[C@H]1CNC(=S)N1C[C@H]1CCCN1C[C@H](Cc1ccc(O)cc1)N1C[C@H](Cc2ccc(O)cc2)N(CC2CCCCC2)C1=S -11.2%
O=[N+]([O-])c1ccc(C(S(=O)(=O)Cc2ccccc2)S(=O)(=O)Cc2ccccc2)cc1 -14.4%
CC(C)CCn1cnc2c1c(=O)n(CC(=O)NC(N)=O)c(=O)n2Cc1ccccc1 -1.43%
Cc1ncoc1C(=O)N1CCCC(C(=O)c2ccc3c4c(cccc24)CC3)C1 (centres undefined) -21.9%
Cc1ccc(Nc2nc(N)nc(CN3CCN(Cc4ccccc4)CC3)n2)cc1Cl 0%
COC(=O)Cc1ccc(OC2(C)CCN(Cc3ccc4c(c3)OCCO4)C2)cc1 (centres undefined) 12.5%
COc1ccc(Cl)cc1-c1cc(C(=O)Nc2cc(OC)c(OC)c(OC)c2)[nH]n1 -10.3%
CCc1c(C)nc2c(OC)cccc2c1Cl -3.94%
CNc1ccc([N+](=O)[O-])cc1C(=O)O 12.5%
COC(C)(C)[C@]12CC(O)(C(C)C)ON1[C@H]1CCCCC1N2O (some centres undefined) 8.62%
COc1cc(/C=C/C(=O)OCC(=O)c2ccccc2)cc(OC)c1OC 18.6%
NC1=C([N+](=O)[O-])C(c2ccccc2)C2=C(CCCC2=O)O1 (centres undefined) 23.3%
C=CCn1c(CC(=O)Nc2cccc(OC)c2)nnc1SCC(=O)NC1CCCCC1 -18.6%
CC(c1ccccn1)N(CCN(C)C)C(=S)Nc1ccccc1F (centres undefined) 0%
Cc1cc(Br)cn2c(Cc3ccsc3)c(-c3ccc(C#N)cc3)nc12 -10.8%
CCOc1ccc(CCNC(=O)CSc2cc(=O)n(C)c3ccc(Cl)cc23)cc1OCC 15.4%
Cc1cc(C)c2c(NC(=O)C3CC3)nn(C)c2n1 -2.02%
CCOC(=O)c1cccc(NC(=O)c2ccc(F)cc2F)c1 13.7%
COc1ccc(NS(=O)(=O)c2ccc(C)c(C(=O)NCC(c3cccs3)N3CCOCC3)c2)cc1 (centres undefined) 2.47%
CCCCCCC(=O)Nc1nc(C)c(-c2csc(Nc3cccc(OC)c3)n2)s1 -17.4%
CC(=O)N1c2ccc(S(=O)(=O)N3CCCC(C(=O)NCc4ccc(Cl)cc4)C3)cc2CC1C (centres undefined) -22.7%
Cn1c(=O)[nH]c2c(c(C(=O)O)nn2C)c1=O -10.6%
C[C@H](CO)N1C[C@H](C)[C@@H](CN(C)S(=O)(=O)c2ccc(F)cc2)OCc2cnnn2CCCC1=O -17.7%
CCc1ccc(NC(=O)C(=O)NNC(=O)c2cccs2)cc1 -11.1%
O=C(Cc1ccccc1)NC(=S)Nc1ccc(N2CCCCC2)cc1 -8.88%
O=C(NCCOc1ccccc1)c1ccccc1F -17.7%
Cn1c(=N)n(CC(O)c2cccs2)c2ccccc21 (centres undefined) 0%
N#Cc1c(N)nc2c(c1N)CC(C(F)(F)F)O2 (centres undefined) 16.5%
COCCCn1c(C(=O)NC2CCCCC2)cc2c(=O)n3cccc(C)c3nc21 -7.13%
CN(C)C(=O)CCc1ccc2c3c([nH]c2c1)[C@]1(C)[C@@H](C(=O)N2CCCCC2)C[C@H](CC(=O)NCCC2=CCCCC2)C(=O)N1CC3 -30%
N#CCCN(C(=O)Nc1ccc(Cl)c(Cl)c1)C1CCCCC1 -24.2%
CC(C)OCCCNC(=O)CN1C(=O)/C(=C/c2ccccc2F)Oc2ccccc21 14.1%
CCc1nc2c(OCc3cccc(OC)c3)cccn2c1N(C)C(=O)C(C)C 51.9%
Cc1ccc(S(=O)(=O)Nc2ccccc2CNc2c(C)n(C)n(-c3ccccc3)c2=O)cc1 -4.94%
Cc1cccc(C(=O)NC(=S)N(C)C2CCCCC2)c1 -1.28%
Cc1ccc(S(=O)(=O)N2CC[C@H]3[C@@H](C2)C(=O)C[C@@H](c2ccccc2)N3S(=O)(=O)c2ccc(C)cc2)cc1 -0.365%
Cc1cc(C)cc(OCC(=O)O/N=C(\N)Cc2ccc([N+](=O)[O-])cc2)c1 -24.7%
CNC(=O)c1ccc(CN(C)C(=O)c2cc(C3CC3)nc3c2cnn3C(C)C)cc1 -23.4%
Cc1cc(Nc2ccc(Br)cc2)nc2ccccc12 -5.96%
COc1ccc(C(=O)Nc2sc(C)c(C)c2CN2CCOCC2)cc1 14%
O=S(=O)(c1ccc(F)cc1)N1CCN(Cc2ccccc2C(F)(F)F)CC1 8.37%
Cc1ccc(S(=O)(=O)N2CCCCC2)cc1NC(=O)CCNC(=O)c1ccccc1Cl 10.9%
CC1=NC2(CCCc3c2no[n+]3[O-])N(O)C1(C)C (centres undefined) 1.59%
CCOC(=O)N1CCN(C(=O)CNC(=O)Cc2ccc(Cl)cc2)CC1 -0.466%
Cc1ccc(N2C(=O)C(CC(=O)Nc3cccc(F)c3)N(CCc3ccncc3)C2=O)cc1 (centres undefined) -0.0392%
COc1cc(C(O)c2nc(-c3cnn(C)c3)cs2)ccc1F (centres undefined) 25.9%
OC[C@@H]1CN(Cc2ccc(Cl)cc2)C[C@H](n2cnc3c(NCc4ccncc4)ncnc32)O1 -7%
OC(COc1ccc(Br)cc1)CN1CCCC1 (centres undefined) -27.2%
Cc1cc(C)c(NC(=O)c2oc3ccccc3c2COc2ccccc2)c(C)c1 -17.8%
COCCNC(=O)c1cc2c(Br)ccc(Br)c2nc1N -2.49%
CCCCn1nnnc1NCc1cc(OC)c(OC)c(OC)c1 25.2%
O=S1(=O)CC(N2CCN(Cc3ccccc3F)CC2)CN1Cc1cn(Cc2cccc(C(F)(F)F)c2)nn1 (centres undefined) -6.73%
Cc1ccc(NC(=O)C(C)OC(=O)C2CC3CCCC(C2)C3=O)cc1S(=O)(=O)N1CCOCC1 (centres undefined) 21%

Activity change, active:
COc1ccc(-c2cc(C(=O)Nc3ccccc3O)c3ccccc3n2)cc1 -84.2%
O=C(NC1CCN(Cc2ccccc2)CC1)c1cc(Br)c(Br)[nH]1 -123%
COc1cc2cc(C(=O)N/N=C/c3cccc(OC)c3OC)[nH]c2cc1OC -70%
COc1ccc(N(C)S(=O)(=O)c2ccc3c(c2)CC(C)N3C(=O)C2CC2)c(OC)c1 (centres undefined) -63.4%
c1ccc2c(c1)CSc1sccc1C2=C1CCNCC1 -57.8%
C(=N/Nc1cc(N2CCOCC2)nc(N2CCOCC2)n1)/c1ccccc1 -78.9%
CC(=O)N1Cc2cc(C(=O)NCc3cccc(F)c3)nc(-c3cccc(C4=CCCC4)c3)c2[C@H]1CCO -67.2%
c1ccc(Cc2ccc(OCCn3ccnc3)cc2)cc1 -57.5%
O=C(CCCN1C(=O)/C(=C/c2cccs2)SC1=S)Nc1ccc(O)cc1 -71.2%
C=CCOc1ccc(/C=C2/C(=O)ON=C2C)cc1OCC -98.7%
CC(C)c1ccc(S(=O)(=O)N2CCN(C(=O)c3ccc(N4CCCC4)c([N+](=O)[O-])c3)CC2)cc1 -52%
CC(C)c1cc(C(=O)N/N=C/C(Br)=C/c2ccccc2)n[nH]1 -78.1%
CCOC(=O)C1C(=O)C=C(c2ccc(OC)cc2)CC1c1ccco1 (centres undefined) -62.8%
CC(NCc1nc2ccccc2n1C)C12CC3CC(CC(C3)C1)C2 (centres undefined) -94.3%
COc1ccc(C(=O)/C=C/c2ccc(OC3CSC3)cc2)cc1 -99.6%
CC(C)(C)C1C/C(=C/c2ccco2)C(=O)/C(=C/c2ccco2)C1 (centres undefined) -67.3%
Nn1cnnc1N/N=C/c1cc([N+](=O)[O-])c(Cl)cc1Cl -61.8%
CC1CCCC(C)N1C(=O)CN1CCN(c2nc(-c3ccc(F)cc3)cs2)CC1 (centres undefined) -52.3%
C[C@@H]1C(c2ccc(F)cc2)=NN(c2ccc(Br)cc2)[C@H]1C(=O)N1CCOC1=O -54.4%
